For 30 compounds, Potency results are on record in PubChem BioAssay (Tox21).

Several values for one entry are separate records, joined by “and”; a condition that tells them apart may be missing. Equal values may be shown once. Results filed as inconclusive are left out. Where a call stands in place of a potency, no number is given. Activity calls are given as the source filed them. Calls come from the whole dose curve; as a rule, active = well fitted cell-killing curve with a large enough effect in the repeat runs; inconclusive = weak or mixed curves, or effect the other way; inactive = no such curve, though single readings can be large or run the other way.
Potency is the fitted concentration of half-maximal effect.

The nature of the first test: qHTS assay for identifying genotoxic compounds that show differential cytotoxicity against isogenic chicken DT40 cell lines with known DNA damage response pathways - wild type cell line (AID 743012). Note: nearly all actives have a fitted effect of over 60% in size. Particulars: DT40 wild type chicken cells viability, CellTiter-Glo, 40 h; series mostly up to 68.4 µM. The essentials:
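Quantitative HTS on parental DT40 cells: 40 h compound treatment at 37 C/5% CO2, with viability then determined by CellTiter-Glo luminescence. Values serve as the DNA repair-proficient reference for differential cytotoxicity.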
In general terms: Quantitative high-throughput screening tests each substance at several concentrations.
Consider `O=c1c2ccccc2c(=O)c2c1cc(Cl)c1[nH]c3c([nH]c12)c(Cl)cc1c(=O)c2ccccc2c(=O)c13`, for which the Potency result is “inactive”.

For `CCN(CC)CCN1C(=O)CN=C(c2ccccc2F)c2cc(Cl)ccc21`, the Potency is 6.68 µM (active).

With `CNC(=O)O/N=C(\C)C(C)S(C)(=O)=O` (stereo not given), the Potency result is “inactive”.

Take `CCCCCCC[CH2][Sn]([Cl])([Cl])[CH2]CCCCCCC`: the Potency entry is “inactive”.

On to `O=C(NC(=O)c1c(F)cccc1F)Nc1ccc(Oc2ccc(C(F)(F)F)cc2Cl)cc1F`, for which the Potency was 4.33 µM (active).

As to `CN(C)C(=S)SSC(=S)N(C)C`, the Potency was 47.3 nM (active) and 240 nM (active) and 24.3 nM (active).

Turning to `Nc1nc(N)nc(Cl)n1`, the Potency entry is “inactive”.

Turning to `O=[N+]([O-])c1ccc(Cl)c(Cl)c1Cl`, the Potency result is “inactive”.

Regarding `O=NN(CCO)CCO`, the Potency entry was “inactive”.

As for `C=CC(=O)[O][Sn]([CH2]CCC)([CH2]CCC)[CH2]CCC`, the Potency is 0.864 µM (active).

Turning to `CSSC`, the Potency entry was “inactive”.

Consider `CCC[CH2][Sn]([CH2]CCC)([CH2]CCC)[CH2]CCC`, for which the Potency is 7.7 µM (active).

For the compound `CCCCON=O`, the Potency result was “inactive”.

On to `CCc1cccc(C)c1N(C(=O)CCl)[C@@H](C)COC`, for which the Potency is 13.7 µM (active).

For the compound `NC(=O)C(Cl)Cl`, the Potency entry is “inactive”.

As to `CN1C(=O)[C@@H](NC(=O)c2cc3ccccc3[nH]2)N=C(c2ccccc2)c2ccccc21`, the Potency is 10.6 µM (active).

In the case of `CCCCc1ccccc1`, the Potency result is “inactive”.

Regarding `Clc1ccc(C(Cl)(Cl)Cl)cc1Cl`, the Potency entry is “inactive”.

As for `CCn1cc[n+](C)c1` (tested in a mixture with another compound), the Potency entry was “inactive”.

Consider `CNC(=O)CSP(=O)(OC)OC`, for which the Potency entry was “inactive”.

In the case of `[Cl][Hg][c]1ccccc1`, the Potency was 0.122 µM (active).

`ClCBr`: the Potency entry was “inactive”.

`CSC(C)(C)/C=N/O`: the Potency entry was “inactive”.

Consider `CCOP(=S)(NC(C)C)Oc1ccccc1C(=O)OC(C)C` (stereo not given), for which the Potency was 15.4 µM (active).

Regarding `CC(Cl)CCl` (stereo not given), the Potency result is “inactive”.

Regarding `CNC(C)(C)Cc1ccccc1`, the Potency result is “inactive”.

With `C[N+]1(C)[C@@H]2CC[C@H]1CC(OC(=O)C(CO)c1ccccc1)C2` (stereo not given in full), the Potency result is “inactive”.

For the compound `C=CC(=C)C`, the Potency was 27.3 µM (active).

Consider `Cc1cnc2c(C(=O)O)c(Cl)ccc2c1`, for which the Potency result was “inactive”.

Another test can be described thus: qHTS assay for identifying genotoxic compounds that show differential cytotoxicity against isogenic chicken DT40 cell lines with known DNA damage response pathways - Rev3 mutant cell line (AID 743014). Note: nearly all actives have a fitted effect of over 55% in size. Conditions: chicken DT40 Rev3-/- viability, CellTiter-Glo, 40 h; series mostly up to 68.4 µM.
For the compound `CCN(CC)CCN1C(=O)CN=C(c2ccccc2F)c2cc(Cl)ccc21`, the Potency was 13.3 µM (active).

On to `O=C(NC(=O)c1c(F)cccc1F)Nc1ccc(Oc2ccc(C(F)(F)F)cc2Cl)cc1F`, for which the Potency was 21.7 µM (active).

With `CN(C)C(=S)SSC(=S)N(C)C`, the Potency is 106 nM (active) and 107 nM (active) and 19.3 nM (active).

On to `O=[N+]([O-])c1ccc(Cl)c(Cl)c1Cl`, for which the Potency result was “inactive”.

For `O=NN(CCO)CCO`, the Potency result was “inactive”.

For `C=CC(=O)[O][Sn]([CH2]CCC)([CH2]CCC)[CH2]CCC`, the Potency is 0.864 µM (active).

In the case of `CCC[CH2][Sn]([CH2]CCC)([CH2]CCC)[CH2]CCC`, the Potency was 21.7 µM (active).

Turning to `CCCCON=O`, the Potency entry was “inactive”.

As for `CCc1cccc(C)c1N(C(=O)CCl)[C@@H](C)COC`, the Potency was 19.3 µM (active).

Regarding `NC(=O)C(Cl)Cl`, the Potency result was “inactive”.

For `Clc1ccc(C(Cl)(Cl)Cl)cc1Cl`, the Potency result was “inactive”.

`CCn1cc[n+](C)c1` (tested in a mixture with another compound): the Potency result is “inactive”.

Turning to `[Cl][Hg][c]1ccccc1`, the Potency is 0.172 µM (active).

Consider `Cc1ccc2cc3c(ccc4ccccc43)c3c2c1CC3`, for which the Potency entry was “inactive”.

For the compound `CSC(C)(C)/C=N/O`, the Potency entry was “inactive”.

As to `CCOP(=S)(NC(C)C)Oc1ccccc1C(=O)OC(C)C` (stereo not given), the Potency is 13.7 µM (active).

In the case of `CC(Cl)CCl` (stereo not given), the Potency entry was “inactive”.

Regarding `CNC(C)(C)Cc1ccccc1`, the Potency result is “inactive”.

Regarding `C[N+]1(C)[C@@H]2CC[C@H]1CC(OC(=O)C(CO)c1ccccc1)C2` (stereo not given in full), the Potency result was “inactive”.

As to `C=CC(=C)C`, the Potency was 21.7 µM (active).

Take `Cc1cnc2c(C(=O)O)c(Cl)ccc2c1`: the Potency result is “inactive”.
